Mtb FBA inh – Mtb fructose-bisphosphate aldolase inhibition. inhibition, % at 1 µM. AID 588726. actives 2.3% (n = 360,000). purified M. tuberculosis FBA, fluorescence read-out
Target sequence (P9WQA3 whole entry, looked up): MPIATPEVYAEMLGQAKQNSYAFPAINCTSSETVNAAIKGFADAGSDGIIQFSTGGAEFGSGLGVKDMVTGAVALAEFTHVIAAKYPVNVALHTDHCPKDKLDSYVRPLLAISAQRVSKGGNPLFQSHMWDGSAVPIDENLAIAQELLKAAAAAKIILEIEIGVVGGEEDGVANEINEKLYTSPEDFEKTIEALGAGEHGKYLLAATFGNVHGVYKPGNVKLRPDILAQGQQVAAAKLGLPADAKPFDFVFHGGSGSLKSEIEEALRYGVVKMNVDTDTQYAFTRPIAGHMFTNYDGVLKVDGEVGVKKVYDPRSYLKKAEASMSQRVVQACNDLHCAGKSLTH
TcdB inh – inhibitors of Clostridioides difficile toxin B glycohydrolase; P18177; TcdB glycohydrolase enzymatic assay, plate reader; inhibition, % at 9.99 µM; actives 0.24% (n = 350,000); AID 652162; in the data active = inhibition above about 10%
Y pestis TopoI – Y. pestis Topo-I inhibition via cleavage products. activity, % at 10 µM. actives 0.064% (n = 360,000). AID 504884. Y. pestis Topo-I cleavage product accumulation, plate reader; in the data active = activity above about 50%, passing the limit was not always enough
GDH-TPI counter-1 – counter-screen for M. tuberculosis FBA inhibitors: GDH-TPI coupled enzymes | GDH-TPI coupled enzyme counterscreen, NADH absorbance | inhibition, % at 4.8 µM | actives 1.2% (n = 360,000) | AID 588335; in the data active = inhibition above about 30%
PrPC surface inh – cell surface PrPC inhibition, primary TR-FRET screen. TR-FRET read-out. inhibition, % at 13.8 µM. actives 0.43% (n = 370,000); in the data active = inhibition above about 24%
Mtb FBA inh conf – confirmation of M. tuberculosis fructose-bisphosphate aldolase inhibitors | shares compounds with Mtb FBA inh | purified M. tuberculosis FBA, fluorescence read-out | inhibition, % at 1 µM | actives 78% (n = 5,600)
GDH-TPI counter-2 – GDH-TPI inhibition counter-screen for FBA inhibitors | shares compounds with Mtb FBA inh | GDH-TPI coupled enzyme counterscreen, fluorescence | actives 81% (n = 5,600) | inhibition, % at 1 µM; in the data active = inhibition above about 10%
Large screens that a line does not name were inactive (follow-up assays come after a bar, where shown). A selection: hits, their analogues and other compounds. The true share with any hit is near 3.2%. Rule as the data show it, unless noted: active = inhibition above about 27%; inactive = the rest.

Cc1noc(C)c1S(=O)(=O)N(C)C[C@@H]1Oc2ccc(NC(=O)CCCCCC(=O)Nc3ccccc3N)cc2CC(=O)N([C@@H](C)CO)C[C@@H]1C	none (no result: Mtb FBA inh, Y pestis TopoI, GDH-TPI counter-1, PrPC surface inh)
Cc1nc2ccccc2c(=O)n1CCc1ccccc1	none
CCOc1ccc(S(=O)(=O)/N=C(/Nc2ccc(OC)cc2)c2ccccc2)cc1	none
CN1CCN(c2ccc(NC(=O)c3ccc([N+](=O)[O-])o3)cc2Cl)CC1	none
Cn1c(=O)c2cc(NC(=O)NCc3ccc(F)cc3)ccc2n1C/C=C/c1ccccc1	Mtb FBA inh 60 | Mtb FBA inh conf inactive | GDH-TPI counter-2 25
CNc1ccccc1C(=O)OCC(=O)N(CCOC)c1c(N)n(CC(C)C)c(=O)[nH]c1=O	Mtb FBA inh 92.4 | Mtb FBA inh conf active | GDH-TPI counter-2 active
CCCc1cc(=O)oc2cc(C)cc(OCC(=O)N3CCC(C(=O)O)CC3)c12	Mtb FBA inh 97 | Mtb FBA inh conf 73 | GDH-TPI counter-2 65
O=C(CC(F)(F)F)N1C[C@H]2[C@@H](c3ccccc31)[C@@H](CO)N2C(=O)Cc1cccnc1	none (no result: Mtb FBA inh, Y pestis TopoI, GDH-TPI counter-1, PrPC surface inh)
COc1ccc(S(=O)(=O)N(C)C[C@H]2OCCCC[C@H](C)Oc3ccc(NC(=O)c4ccncc4)cc3C(=O)N([C@H](C)CO)C[C@@H]2C)cc1	none (no result: Mtb FBA inh, Y pestis TopoI, GDH-TPI counter-1, PrPC surface inh)
CC(=O)c1ccc(-c2ccc(C(=O)N3CCN(c4ccc(F)cc4)CC3)o2)cc1	none
CCN(CC)c1nc(N)c2c(N)nc3c(c2c1C#N)CC(c1ccccc1)O3 (configuration not stated)	none (no result: TcdB inh)
COc1ccc(NC(=O)Nc2cccc3c2O[C@H](CN(C)C(=O)Nc2c(C)noc2C)[C@@H](C)CN([C@@H](C)CO)C3=O)cc1	none (no result: Mtb FBA inh, Y pestis TopoI, GDH-TPI counter-1, PrPC surface inh)
Cc1ccc(C)c(N(CC(=O)Nc2ccc(-c3nc4ccc(C)cc4s3)cc2)S(C)(=O)=O)c1	none
CCCCn1c(NC(=O)c2ccc(Br)o2)c(S(=O)(=O)c2ccccc2)c2nc3ccccc3nc21	Mtb FBA inh 58.8 (no result: TcdB inh) | Mtb FBA inh conf inactive | GDH-TPI counter-2 inactive
CC(=O)N(C(C)=O)c1ncnc2c1c(-c1ccc(Cl)cc1)nn2C(C)(C)C	Mtb FBA inh 50 | Mtb FBA inh conf inactive | GDH-TPI counter-2 inactive
O=C(NCCCN1CCCC1)c1ccc2c(c1)N(Cc1ccccc1)CCS2	Mtb FBA inh 96 | Mtb FBA inh conf 153 | GDH-TPI counter-2 147
Cc1c(NC(=O)C(=O)/C=C(/O)c2ccccc2)c(=O)n(-c2ccccc2)n1C	none
Cc1cc(OCC(=O)N2CCC(C(=O)O)CC2)c2c3c(c(=O)oc2c1)CCC3	Mtb FBA inh 98 | Mtb FBA inh conf 166 | GDH-TPI counter-2 133
CCOC(=O)c1ccc(NC(=O)CC2S/C(=N/N=C3/NC(=O)CS3)NC2=O)cc1 (configuration not stated)	none
CO[C@@H]1CN(C)C(=O)c2cc(NC(=O)C3CC3)ccc2OC[C@@H](C)N(Cc2cncnc2)C[C@@H]1C	none (no result: Mtb FBA inh, Y pestis TopoI, GDH-TPI counter-1, PrPC surface inh)
C[C@@H]1CN([C@H](C)CO)C(=O)c2cc(C#CC3CC3)cnc2O[C@H]1CN(C)C(=O)c1ccccc1	none (no result: Mtb FBA inh, Y pestis TopoI, GDH-TPI counter-1, PrPC surface inh)
CCOC(=O)N1CCN(C(=O)c2cc3c(=O)n4ccccc4nc3s2)CC1	Mtb FBA inh 49 | Mtb FBA inh conf 67 | GDH-TPI counter-2 58
CCN(CC)Cc1c(O)ccc2c(=O)c(-c3ccccc3)coc12	Mtb FBA inh 69.4 | Mtb FBA inh conf 61.4 | GDH-TPI counter-2 42.8
COc1ccc(NC(=O)N(C)C[C@H]2Oc3ccc(NS(=O)(=O)c4cccs4)cc3C(=O)N([C@H](C)CO)C[C@H]2C)cc1	none (no result: Mtb FBA inh, Y pestis TopoI, GDH-TPI counter-1, PrPC surface inh)
C[C@H](O)C#Cc1cnc2c(c1)C(=O)N([C@H](C)CO)C[C@@H](C)[C@H](CN(C)C(=O)Nc1ccc(F)cc1)O2	none (no result: Mtb FBA inh, Y pestis TopoI, GDH-TPI counter-1, PrPC surface inh)
COc1ccc2[nH]c(-c3cccc(F)c3)cc(=O)c2c1	Mtb FBA inh 41.4 | Mtb FBA inh conf inactive | GDH-TPI counter-2 inactive
Cc1ccc2nc(-c3ccc(NC(=O)CCS(=O)(=O)c4ccccc4)cc3)sc2c1	Mtb FBA inh 44.5 | Mtb FBA inh conf inactive | GDH-TPI counter-2 inactive
Cc1cccc2c(C(=O)O)c3cccc(C)c3nc12	Mtb FBA inh 94.9 | Mtb FBA inh conf 52.1 | GDH-TPI counter-2 54.6
COc1cc(OC)cc(-c2c(-c3ccc(F)cc3)c3cc(-c4cccc5[nH]ccc45)ccc3n2C)c1	Mtb FBA inh 47.8 | Mtb FBA inh conf inactive | GDH-TPI counter-2 inactive
CCOC(=O)Cn1cc(Cn2c3ccccc3c(=O)n2C(C)C)nn1	Mtb FBA inh 68.6 (no result: Y pestis TopoI, GDH-TPI counter-1) | Mtb FBA inh conf inactive | GDH-TPI counter-2 inactive
OC1CCC(Nc2ccn3nc(-c4cccc(OCc5ccccc5)c4)cc3n2)CC1 (configuration not stated)	Mtb FBA inh 29.1 | Mtb FBA inh conf 54.1 | GDH-TPI counter-2 38.7
Cc1c(C)c2ccc(O[C@@H]3O[C@H](CO)[C@H](O)[C@H](O)[C@H]3O)cc2oc1=O	Mtb FBA inh 38 | Mtb FBA inh conf 53 | GDH-TPI counter-2 42
Nc1nccnc1C(=O)OCC(=O)NC1CCCc2ccccc21 (configuration not stated)	Mtb FBA inh 94.8 | Mtb FBA inh conf 109.5 | GDH-TPI counter-2 96.8
CCOC(=O)c1c(N)n(Cc2ccco2)c2nc3ccccc3nc12	Mtb FBA inh 77 (no result: TcdB inh) | Mtb FBA inh conf 198 | GDH-TPI counter-2 172
CCCN(C)C[C@@H]1Oc2cc(C#Cc3cccc(F)c3)ccc2S(=O)(=O)N([C@@H](C)CO)C[C@H]1C	none (no result: Mtb FBA inh, Y pestis TopoI, GDH-TPI counter-1, PrPC surface inh)
CCCCC1OC2(C)OC(=N)C1(C#N)C(C#N)(C#N)C2c1ccccc1 (configuration not stated)	Mtb FBA inh 77.7 | Mtb FBA inh conf 115.8 | GDH-TPI counter-2 82.8
Cc1[nH]c(=O)c(C#N)c(C)c1Cc1ccc(Cl)cc1Cl	none
O=C(NCCc1ccccc1)c1ccc(=O)[nH]c1	none (no result: TcdB inh)
Cc1sc(NC(=O)/C=C/c2ccc3c(c2)OCO3)nc1-c1ccccc1	none (no result: TcdB inh)
NC1=NC(c2cccnc2)n2c(nc3ccccc32)N1 (configuration not stated)	none (no result: Mtb FBA inh, Y pestis TopoI, GDH-TPI counter-1)
O=C1NC(c2ccncc2)Nc2ccccc21 (configuration not stated)	none (no result: TcdB inh)
CCCCn1c(N)c(N(CC(C)C)C(=O)CSc2n[nH]c(-c3ccc(C)cc3)n2)c(=O)[nH]c1=O	Mtb FBA inh 67.1 | Mtb FBA inh conf 69.5 | GDH-TPI counter-2 44.3
COc1ccc(-c2c3c(cc4ncn(Cc5ccccc5)c24)COC3=O)cc1	Mtb FBA inh 63 | Mtb FBA inh conf 141 | GDH-TPI counter-2 138
CNC(=O)/C(C#N)=C/c1c(N2CCCCCC2)nc2ccccn2c1=O	Mtb FBA inh 64 | Mtb FBA inh conf inactive | GDH-TPI counter-2 inactive
Cc1ccc(NC(=O)/C(=C/C=C/c2ccccc2)NC(=O)c2ccccc2)cc1	none
COCCNC(=O)C[C@@H]1C[C@@H]2c3cc(NC(=O)CC4CC4)ccc3O[C@@H]2[C@H](CO)O1	none (no result: Mtb FBA inh, Y pestis TopoI, GDH-TPI counter-1, PrPC surface inh)

Screening results (PubChem BioAssay)
